Source: PubChem BioAssay
FMDV antiviral = blocks foot and mouth disease virus. FMDV antiviral cell-based qHTS. Potency, µM (top dose mostly 57.9 µM), most hits filed as inhibitors. 410,000 compounds, 1.2% hits; calls by dose curve; tested in HEK293T cells; note: read-out not given here; nearly all actives have a fitted effect of over 45% in size
Sm TGR inh = inhibitors of Schistosoma mansoni thioredoxin glutathione reductase. Q962Y6. purified TGR, DTNB reduction, TNB absorbance 405 nm. Potency, µM (series often up to 114 µM), usual class: inhibitors. 360,000 compounds, 3% hits. AID 485364; note: nearly all actives have a fitted effect of over 60% in size
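First, TGR (20 nM dispensed) and NADPH were mixed with compound. Second, a 15 min room-temperature incubation followed. Third, further NADPH and then DTNB were added to start the reaction. Finally, TNB absorbance was monitored kinetically.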
Vaccinia mCherry = vaccinia inhibition (mCherry reporter). Vaccinia virus mCherry reporter infection, fluorescence. 310,000 compounds, 0.63% hits. Potency, µM (titrated, usually from 36.5 µM), actives largely listed as inhibitors. AID 720579; calls by dose curve; tested in A549 cells; note: nearly all actives have a fitted effect of over 35% in size
HCV inhibitor = inhibitors of hepatitis C virus infection; 340,000 compounds, 3.4% hits; Huh7.5.1 HCVcc-Cre infection, luciferase reporter, 44 h; Potency, µM (series often up to 41.8 µM), most hits filed as inhibitors
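Infectious HCV cell culture screen: compound-treated cells (1,000/well, pre-plated 4 h) are infected with HCVcc-Cre at roughly 0.5 moi and grown 44 h. Infection is quantified by luciferase signal after 15 min substrate incubation at room temperature.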
VACV Venus inh = inhibitors of vaccinia virus (Venus reporter); Vaccinia virus Venus reporter expression, fluorescence; Potency, µM (titrated, usually from 36.5 µM), most hits filed as inhibitors; 330,000 compounds, 0.46% hits; calls by dose curve; tested in A549 cells; note: nearly all actives have a fitted effect of over 30% in size
HCMV inh = blocks human cytomegalovirus replication; activity change, negative = inhibition, % at 57.5 µM; HFF cells, HCMV-luciferase reporter, 72 h; stronger effect = lower value; 410,000 compounds, 4.5% hits; in the data active = activity change below about -60%; inconclusive = no clear call, values can overlap the other calls; inactive = above about -39%
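After 16 h attachment at 37C, HFF cells received test compound and HCMV-luciferase (1 PFU/cell); reporter luminescence read 72 h later, data normalized against buffer-only and known inhibitor Salinomycin.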
Hits are given with their value; i = inactive; ? = inconclusive; nt = not tested or not shown; [ ] = remark or other dose. The list is not random: actives were taken first. Their share in the collection is about 9.3%. Unless noted, calls come from the whole dose curve; as a rule, active = well fitted curve in the direction sought with a large enough effect; inconclusive = small, poorly fitted or top-dose-only effect, or another doubt; inactive = no such curve, though single readings can be large; an effect the other way counts as inactive or inconclusive.

SMILES	FMDV antiviral	Sm TGR inh	Vaccinia mCherry	HCV inhibitor	VACV Venus inh	HCMV inh
CS(=O)(=O)N1CCC(C(=O)Nc2ccc(Cl)c(Cl)c2)CC1	i	i	i	i	i	i
Cc1sc2ncnc(N3CCN(CCOc4ccc(Cl)cc4)CC3)c2c1C	?	i	nt	10µM	nt	-93
O=C(CCNc1cccc(F)c1)c1cccc([N+](=O)[O-])c1	i	0.28µM	i	i	i	i
COc1ccc(NS(=O)(=O)c2cccc(NC(=O)C34CCC(CC3)C4)c2)cc1	i	i	i	?	i	-64
CCN(Cc1ccccc1)C1CCN(Cc2ccc(SC)cc2)CC1	i	i	i	7.1µM	i	?
COc1cc(/C=C/C(=O)OCC(=O)N2c3ccccc3NC(=O)C2(C)C)cc(OC)c1OC	28.2µM	i	nt	?	nt	i
O=C(NCCOc1nc(N2CCOCC2)nc(N2CCOCC2)n1)Nc1ccccc1	i	?	i	?	i	i
CC1(C(=O)NS(=O)(=O)c2ccccc2C(F)(F)F)CCN1C(=O)c1cccc(F)c1 (stereo unspecified)	i	nt	i	nt	i	i
CCOC(=O)c1sc(NCc2ccco2)c(-c2nc3ccccc3s2)c1N	i	i[11.4 µM]	nt	10µM	i	i
COc1cc(O)c(C(CCN2CCCCC2)c2ccc3c(c2)OCO3)c(OC)c1 (stereo unspecified)	i	i	i	i	?	i
O=c1[nH]c2cc3c(cc2cc1CN(Cc1cccnc1)Cc1nnnn1Cc1ccco1)OCCO3	i	14.1µM	nt	i	nt	i
CC(C)CC[n+]1ccccc1/C=C/c1ccc(N(C)C)cc1	?	i	i	5µM	i	-102
CCOc1ccccc1Oc1cn[nH]c1-c1ccc(O)cc1O	?	i	?	?	i	-78.3
COc1ccccc1Nc1ncnc2c1c(C)c(C)n2CCCN(C)C	i	i	nt	4µM	nt	i
CC(=O)Nc1ccc2c(c1)CCCC2=O	?	32µM	nt	i	nt	i
COc1cccc(C(c2sc3nc(-c4ccco4)nn3c2O)N2CCOCC2)c1 (stereo unspecified)	i	i	i	nt	i	i
COc1ccc2oc(=O)c(/C(N)=N/NC(=O)c3ccncc3)cc2c1	i	i	i	i	i	i
CCCNC(=S)Nc1ccc2nc(-c3ccccn3)c(-c3ccccn3)nc2c1	i	12.6µM	i	i	i	i
CCOC(=O)N1CCN(C(=O)c2ccc(CSc3ccc(Cl)cc3)cc2)CC1	25.1µM	i	i	?	i	-71.2
Cc1ccc(CCNC(=O)CS(=O)Cc2nc(-c3ccccc3C)oc2C)cc1 (stereo unspecified)	i	i	i	nt	i	i
CN(C)C(CNC(=O)c1ccc(S(=O)(=O)Nc2ccccc2)cc1)c1ccco1 (stereo unspecified)	i	?	i	i	i	i
O=C(Nc1nc(-c2ccccc2)cs1)c1cccs1	i	i	?	?	?	i
Cc1ccc(-c2nsc(SCC(=O)NCC3CCCO3)n2)cc1 (stereo unspecified)	i	i	i	10µM	i	i
CN(Cc1ccccc1)C(=O)CSc1nnc(-c2ccco2)n1-c1ccccc1	i	32µM	i	i	i	i
O=c1[nH]c(C2CCN(S(=O)(=O)c3ccccc3F)CC2)nc2c1nnn2Cc1ccc2c(c1)OCCO2	i	i	nt	i	nt	i
SMILES	FMDV antiviral	Sm TGR inh	Vaccinia mCherry	HCV inhibitor	VACV Venus inh	HCMV inh
Cc1ccc(OCCCCN2CCC(C)CC2)c(Br)c1	i	i	i	?	i	-67
COC(=O)c1cc(-c2ccc(C)o2)nc2ccccc12	i	?	i	?	i	i
CCc1ccccc1NC(=O)c1ccc(F)c(S(=O)(=O)N2CCN(c3ccccc3OC)CC2)c1	?	i	i	nt	i	-62
CCN(CC)CCSc1nnc2c3ccccc3n(CCc3ccccc3)c2n1	i	i	?	10µM	?	-79
COc1ccc(CCNCc2cc(C)n(-c3ccc(OC)cc3)c2C)cc1	i	50µM	i	i	i	i
O=C1/C(=C/c2cccs2)N=C(c2cccs2)N1Nc1ccccc1	i	i	nt	14µM	i	?
FC(F)Oc1ccc(/C=N/N2CCCCC2)c(OC(F)F)c1	nt	i	nt	nt	nt	nt
CCCCNC(=O)c1ccc(NS(=O)(=O)c2ccc3[nH]c(=O)[nH]c3c2)cc1	i	i	i	i	i	i
CCOC(=O)C1=C(c2ccccc2)OC(N)=C(C#N)C1c1ccc(Cl)s1 (stereo unspecified)	i	?	i	i	i	i
